Assay [1] can be described thus: ATG_PXRE_CIS: Attagene CIS-FACTORIAL HepG2 Assay for human Pregnane X Receptor Element (PXRE) (AID 2282957). To be noted: HepG2 Attagene CIS-FACTORIAL PXRE reporter, mRNA; actives raise or lower the signal. A digest of the protocol:
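Cis-element reporter mRNA in human hepatoma HepG2 cells is measured 24 h post-dosing by RT-PCR, primer-extension labeling and capillary electrophoresis; gain or loss of signal is fitted relative to DMSO.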

Assay [2] in a line: ATG_PPRE_CIS: Attagene CIS-FACTORIAL HepG2 Assay for human Peroxisome Proliferator-activated Response Element (PPRE) (AID 2282958). Conditions: HepG2 PPRE cis-element reporter, Attagene transcription factor profiling; actives raise or lower the signal. A digest of the protocol:
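HepG2, transient MRTU transfection (cis promoter elements, endogenous TFs). 24 h dosing. RNA → oligo(dT) RT → PCR → 6-FAM primer extension → HpaI digest → CE. Bidirectional fit vs DMSO.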

Assay [3] in a line: ATG_RORE_CIS: Attagene CIS-FACTORIAL HepG2 Assay for human RAR-related Orphan Receptor Element (RORE) (AID 2282959). Conditions: HepG2 Attagene cis-factorial RORE reporter, mRNA; actives raise or lower the signal. A digest of the protocol:
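Transient MRTU transfection of human HepG2 liver cells (FuGene 6); 24 h compound exposure; TriZol RNA, oligo(dT) RT, PCR, FAM labeling, HpaI cut, CE fragment analysis. DMSO = negative control/baseline.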

A short description of assay [4]: ATG_Sox_CIS: Attagene CIS-FACTORIAL HepG2 Assay for human SRY-box transcription factor (SOX) (AID 2282960). Conditions: HepG2 Attagene cis-factorial SOX reporter, mRNA; actives raise or lower the signal. A digest of the protocol: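 Endogenous factor activity in human liver HepG2 cells carrying transfected cis-regulated reporter units. RNA taken 24 h post-dose, reverse-transcribed, PCR-amplified and sized by capillary electrophoresis. Gain or loss of signal fitted relative to DMSO.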

Assay [5] concerns the target Transcription factor Sp1 (Homo sapiens) (UniProt P08047). In words: ATG_Sp1_CIS: Attagene CIS-FACTORIAL HepG2 Assay for human Specificity Protein 1 (Sp1) (AID 2282961). To be noted: HepG2 Sp1 cis-reporter transcription, actives raise or lower the signal. A digest of the protocol:
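Transient MRTU-transfected HepG2, 24 h compound exposure. Total RNA → oligo(dT) RT → PCR of reporter → 6-FAM primer extension → HpaI digest → CE. Endpoint fitted both directions vs DMSO.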

Assay [6] in a line: ATG_SREBP_CIS: Attagene CIS-FACTORIAL HepG2 Assay for human Sterol Regulatory Element Binding (SREBP) (AID 2282962). Conditions: HepG2 Attagene cis-factorial SREBP reporter, mRNA; actives raise or lower the signal. Put shortly:
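HepG2 cells transiently transfected with multiplexed cis-promoter reporter units sensing endogenous transcription factors; reporter mRNA measured 24 h after dosing by RT-PCR, 6-FAM labeling, HpaI digestion and capillary electrophoresis. Bidirectional fit versus DMSO.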

The target in assay [7] is Signal transducer and activator of transcription 3 (Homo sapiens) (UniProt P40763). As to the kind of experiment: ATG_STAT3_CIS: Attagene CIS-FACTORIAL HepG2 Assay for human Signal Transducer and Activator of Transcription 3 (STAT3) (AID 2282963). Conditions: HepG2, Attagene cis-factorial STAT3 reporter transcription; actives raise or lower the signal. A digest of the protocol:
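HepG2 cells transiently transfected with cis-element-driven multiple reporter transcription units; after 24 h chemical exposure, reporter mRNA measured by RT-PCR, 6-FAM primer-extension labelling, HpaI digestion and capillary electrophoresis. Bidirectional fitting versus DMSO baseline.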

Assay [8] in a line: ATG_TA_CIS: Attagene CIS-FACTORIAL HepG2 Assay for human TA Basal Promoter (AID 2282964). To be noted: HepG2 Attagene CIS-factorial TA basal promoter reporter; actives raise or lower the signal. Put shortly:
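Fluorescence from labelled RT-PCR reporter fragments, separated by capillary electrophoresis, gives the signal. Cells: HepG2 transiently carrying multiple reporter units, 24 h chemical dosing. Gain or loss relative to DMSO.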

A short description of assay [9]: ATG_TCF_b_cat_CIS: Attagene CIS-FACTORIAL HepG2 Assay for human T-Cell-Factor with beta-catenin (TCF/b-cat) (AID 2282965). To be noted: HepG2 TCF/beta-catenin cis-reporter transcription, actives raise or lower the signal. Put shortly:
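HepG2 cells transiently transfected with multiple cis-promoter-regulated reporter transcription units, so endogenous transcription factor activity is measured. Reporter mRNA read 24 hours after dosing by RT-PCR, fluorescent labelling and capillary electrophoresis; bidirectional fitting against DMSO.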

Assay [10] is described as follows: ATG_TAL_CIS: Attagene CIS-FACTORIAL HepG2 Assay for human TAL Basal Promoter (AID 2282966).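 Also: background control endpoint measuring basal TAL promoter reporter mRNA not a specific factor.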 To be noted: HepG2 Attagene cis-factorial TAL promoter reporter; actives raise or lower the signal. A digest of the protocol: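 In this cell-based multiplex, HepG2 liver cells bearing cis-promoter reporter constructs are dosed for 24 hours. Total RNA is reverse-transcribed and amplified, labelled fragments are sized by capillary electrophoresis, and signal changes are fitted bidirectionally versus DMSO.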

Experimental findings from PubChem BioAssay (EPA / NIEHS) are described below.

More than one record can exist for a structure, and the calls need not agree. Activity calls are given as the source filed them. The calls were made as follows: active = hit-call score of the fitted dose curve at least 0.9, where 1 is the maximum; inactive = score below 0.9.

Sequence of Signal transducer and activator of transcription 3 (Homo sapiens) (P40763 whole entry, looked up): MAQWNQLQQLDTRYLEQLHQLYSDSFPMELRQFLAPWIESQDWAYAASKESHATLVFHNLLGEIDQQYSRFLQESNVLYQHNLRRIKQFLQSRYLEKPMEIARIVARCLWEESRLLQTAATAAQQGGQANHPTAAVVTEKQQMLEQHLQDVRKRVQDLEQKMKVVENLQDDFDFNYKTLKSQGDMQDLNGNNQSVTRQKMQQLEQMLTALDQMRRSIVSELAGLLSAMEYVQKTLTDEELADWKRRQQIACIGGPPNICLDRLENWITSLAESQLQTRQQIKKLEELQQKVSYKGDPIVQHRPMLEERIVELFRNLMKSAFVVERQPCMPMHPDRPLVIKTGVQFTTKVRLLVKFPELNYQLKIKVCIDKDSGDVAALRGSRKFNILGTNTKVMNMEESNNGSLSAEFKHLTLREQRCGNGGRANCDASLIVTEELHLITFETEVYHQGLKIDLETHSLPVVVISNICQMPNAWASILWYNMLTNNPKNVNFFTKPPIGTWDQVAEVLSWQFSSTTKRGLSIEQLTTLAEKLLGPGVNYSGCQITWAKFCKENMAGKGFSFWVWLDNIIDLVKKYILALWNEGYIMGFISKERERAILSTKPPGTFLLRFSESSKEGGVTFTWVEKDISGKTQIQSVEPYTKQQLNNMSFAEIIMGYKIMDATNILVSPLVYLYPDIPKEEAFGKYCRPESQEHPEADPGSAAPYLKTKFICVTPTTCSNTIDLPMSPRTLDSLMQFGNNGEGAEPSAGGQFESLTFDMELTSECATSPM
Sequence of Transcription factor Sp1 (Homo sapiens) (P08047 whole entry, looked up): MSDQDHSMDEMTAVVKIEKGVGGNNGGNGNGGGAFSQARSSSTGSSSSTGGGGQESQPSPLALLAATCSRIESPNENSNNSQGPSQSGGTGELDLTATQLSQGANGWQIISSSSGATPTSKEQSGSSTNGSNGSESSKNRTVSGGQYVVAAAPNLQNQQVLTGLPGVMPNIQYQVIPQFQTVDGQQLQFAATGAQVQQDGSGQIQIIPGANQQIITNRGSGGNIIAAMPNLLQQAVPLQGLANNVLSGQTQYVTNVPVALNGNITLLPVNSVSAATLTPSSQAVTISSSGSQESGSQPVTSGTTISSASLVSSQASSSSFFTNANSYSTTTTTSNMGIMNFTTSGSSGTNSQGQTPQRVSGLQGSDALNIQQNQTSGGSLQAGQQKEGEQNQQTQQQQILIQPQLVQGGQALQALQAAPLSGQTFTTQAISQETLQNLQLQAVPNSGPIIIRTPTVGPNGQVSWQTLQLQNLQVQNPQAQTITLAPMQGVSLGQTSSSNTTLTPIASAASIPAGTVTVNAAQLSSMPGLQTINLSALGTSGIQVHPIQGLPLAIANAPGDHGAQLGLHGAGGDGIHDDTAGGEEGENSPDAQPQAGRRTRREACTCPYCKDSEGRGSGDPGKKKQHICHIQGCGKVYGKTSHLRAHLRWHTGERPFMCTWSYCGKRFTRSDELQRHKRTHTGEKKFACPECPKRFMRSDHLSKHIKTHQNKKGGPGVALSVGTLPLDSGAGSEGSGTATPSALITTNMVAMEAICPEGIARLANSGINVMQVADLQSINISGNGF

In general, AC50 refers to the midpoint of the concentration-response curve, whichever way the signal moves. As for `C[CH2][Hg][S]c1ccccc1C(=O)O`, the AC50 in assay [1] was 5.8 µM (active); in [2] it was 0.814 µM (active); in assay [3], 2.97 µM (active); in assay [4], 2.56 µM (active); in assay [5] it was 1.51 µM (active); in assay [6], 2.66 µM (active). The concentration at half-maximal activity (AC50) in [9] is 6.54 µM (active); in [10], 1.87 µM (active). In addition, the compound was called inactive in assay [7] and in assay [8].
On to `C[As+](C)(C)CC(=O)[O-]`, for which the result in [1], in assay [2], in [3], in assay [4], in assay [5] and in assay [6] was inactive. The compound was classed as inactive in [7], in [8], in assay [9] and in assay [10].
`COc1ccccc1N`: the concentration at half-maximal activity (AC50) in assay [1] is 59.1 µM (active). For the same compound, the result in assay [1], in assay [3], in assay [4], in [5], in assay [6] and in [7] was inactive. Besides, the compound was called inactive in assay [8], in [9] and in assay [10].
As to `Clc1ccc(C(Cl)(Cl)Cl)cn1`, the AC50 in assay [1] is 14.1 µM (active). Besides, the call in [2], in assay [3], in assay [4], in assay [5], in assay [6] and in [7] was inactive. Further, the compound was classed as inactive in assay [8], in [9] and in assay [10].
On to `Clc1cnc(Oc2ccc(Oc3ncc(Cl)cc3Cl)cc2)c(Cl)c1`, for which the AC50 in [1] was 9.96 µM (active). In addition, the outcome in [2], in assay [3], in assay [4], in assay [5], in assay [6] and in [7] was inactive. Also, the compound was classed as inactive in [8] and in assay [9].
As to `CCCCOC(C)=O`, the result in assay [1], in [2], in [3], in assay [4], in assay [5] and in assay [6] was inactive. Besides, the compound was called inactive in assay [7], in assay [8], in assay [9] and in assay [10].
`N#Cc1ccc(Cl)cc1`: in assay [1], the AC50 is 54.6 µM (active). In addition, the outcome in assay [2], in assay [3], in assay [4], in [5], in assay [6] and in assay [7] was inactive. Besides, the result in [8] and in assay [9] was inactive.
As for `COCCl`, the result in [1], in [2], in [3], in [4], in [5] and in [6] was inactive. Also, the call in [7], in assay [8], in [9] and in [10] was inactive.
As to `N#CCC#N`, the compound was called inactive in assay [1], in assay [2], in assay [3], in assay [4], in [5] and in assay [6]. Besides, the compound was called inactive in assay [7], in assay [8] and in assay [9].
As for `CC[N+](CC)(CC)CC`, the outcome in assay [1], in assay [2], in [3], in assay [4], in assay [5] and in assay [6] was inactive. Also, the call in [7], in assay [8], in assay [9] and in assay [10] was inactive.
With `C=CC(=O)OCC(COC(=O)C=C)(COC(=O)C=C)COC(=O)C=C`, the outcome in [1], in assay [2], in assay [4], in [6], in assay [7] and in assay [8] was inactive. Besides, the outcome in assay [10] was inactive. Moreover, the AC50 was 8.19 µM (active) in assay [3], 8.41 µM (active) in assay [5] and 8.6 µM (active) in [9].
As for `O=S(=O)(F)C(F)(F)C(F)(F)C(F)(F)C(F)(F)F`, the compound was called inactive in [1], in assay [2], in [3], in assay [4], in assay [5] and in assay [6]. Further, the call in assay [7], in [8] and in assay [9] was inactive.
On to `O=C(NC(=O)c1c(F)cccc1F)Nc1cc(Cl)c(Oc2ncc(C(F)(F)F)cc2Cl)c(Cl)c1`, for which the result in assay [1], in assay [2], in assay [3], in [4], in [5] and in [6] was inactive. Moreover, the result in assay [7], in assay [8], in assay [9] and in assay [10] was inactive.
Take `Cc1cc(Cl)ccc1N`: in assay [1], the AC50 was 32.8 µM (active). For the same compound, the compound was called inactive in assay [1], in assay [2], in assay [5], in assay [6], in assay [7] and in [8]. The compound was called inactive in assay [9] and in assay [10].
As to `Cl[C@H]1OCCO[C@@H]1Cl`, the result in assay [1], in [2], in [3], in assay [4], in assay [5] and in [6] was inactive. Moreover, the result in assay [7], in assay [8], in [9] and in assay [10] was inactive.
Turning to `N#Cc1cccnc1`, the compound was called inactive in [1], in assay [2], in assay [3], in assay [4], in assay [5] and in [6]. In addition, the outcome in assay [7], in assay [8] and in assay [9] was inactive.
As for `O=C1c2ccccc2C(=O)C1C(=O)C(c1ccccc1)c1ccc(Cl)cc1` (centres undefined), the concentration at half-maximal activity (AC50) in [1] was 1.51 µM (active); in assay [2], 3.53 µM (active); in assay [3], 8.58 µM (active); in [4], 7.35 µM (active); in assay [5] it was 7.69 µM (active); in [6] it was 9.14 µM (active). Further, the AC50 in assay [7] is 167 µM (active); in assay [9], 12.2 µM (active); in [10], 161 µM (active). Also, the compound was classed as inactive in assay [8].
On to `CCCCCCCCCCCCCCC(Br)C(=O)O` (centres undefined), for which the result in [1], in [4], in [5], in assay [6], in assay [7] and in assay [9] was inactive. Also, the half-maximal activity concentration (AC50) is 42.2 µM (active) in assay [2], 111 µM (active) in assay [3] and 110 µM (active) in assay [8].
Take `Cc1cccc(C)c1NC(=O)CN1CCCC1=O`: the concentration at half-maximal activity (AC50) in assay [1] was 100 µM (active). The compound was classed as inactive in assay [2], in assay [3], in [4], in [5], in assay [6] and in [7]. Moreover, the outcome in [8], in [9] and in [10] was inactive.
As for `CC(C)(C)c1cc([N+](=O)[O-])cc(C(C)(C)C)c1O`, the concentration at half-maximal activity (AC50) in assay [1] was 4.23 µM (active); in assay [2], 12.8 µM (active); in [3], 28.7 µM (active). The outcome in assay [4], in assay [5], in assay [6], in assay [7], in assay [8] and in assay [9] was inactive. Also, the result in assay [10] was inactive.
For `OCCCCO`, the concentration at half-maximal activity (AC50) in assay [1] is 59 µM (active). In addition, the result in assay [2], in assay [3], in [4], in [5], in [6] and in [7] was inactive. The call in assay [8] and in assay [9] was inactive.
Turning to `CCOP(=S)(OCC)OP(=S)(OCC)OCC`, the half-maximal activity concentration (AC50) in assay [1] is 1.11 µM (active). The compound was called inactive in [2], in assay [3], in assay [4], in [5], in assay [6] and in [7]. For the same compound, the compound was called inactive in [8] and in [9].
Regarding `Nc1ccc(Br)cc1`, the compound was called inactive in [1], in assay [2], in assay [3], in assay [4], in assay [5] and in [6]. Also, the outcome in [7], in assay [8] and in assay [9] was inactive.
`BrCC(Br)c1ccccc1` (centres undefined): in assay [1], the AC50 is 27.3 µM (active). In addition, the compound was classed as inactive in [2], in assay [3], in [4], in assay [5], in [6] and in assay [7]. For the same compound, the outcome in assay [8] and in [9] was inactive.
